In PubChem BioAssay AID1159580 (chemical genetic matrix, 2015):
“And” between values parts separate entries of the source, which are not always exact repeats. Equal values may be shown once. Out of some 5,500 compounds screened, about 2,000 (36%) were called active. Roughly 18% stayed inconclusive and do not appear here. Cut-off read from the data, not from the text of the source: active = normalized growth mostly below about 0.91 (no sharp cut-off); inconclusive = no clear call, values can overlap the other calls; inactive = mostly above about 0.92. The list shows a part of the results.

Assay: chemical genetic growth profiling, strain panel (AID 1159580);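 note: tested at 20 µM; growth read once vehicle control cultures reached saturation at 30 °C; 1 = growth at the plate median or of vehicle wells; lower values mean less growth of the strain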
Conditions: S. cerevisiae deletion strains, growth OD

Measured: normalized growth

CNC(=O)O/N=C(\C)SC
inactive: locus YAL013W, strain DEP1, hits give low values 1 | locus YAL021C, strain ccr4, hits give low values 0.987 | locus YAL026C, strain drs2, hits give low values 1 | locus YAL030W, strain snc1, hits give low values 1.01 | locus YBL061C, strain skt5, hits give low values 1 | locus YBR009C, strain hhf1, hits give low values 1.01 | locus YBR021W, strain FUR4, hits give low values 1.03 | locus YBR023C, strain chs3, hits give low values 1 | locus YBR171W, strain sec66, hits give low values 1 | locus YBR229C, strain ROT2, hits give low values 1.01 | locus YBR231C, strain swc5, hits give low values 1 | locus YBR279W, strain paf1, hits give low values 0.999 | locus YCL011C, strain gbp2, hits give low values 1.01 | locus YCL016C, strain dcc1, hits give low values 0.998 | locus YCL029C, strain bik1, hits give low values 0.983 | locus YCL061C, strain MRC1, hits give low values 1 | locus YCL069W, strain vba3, hits give low values 1 | locus YCR088W, strain abp1, hits give low values 1 | locus YDL005C, strain med2, hits give low values 1 | locus YDL035C, strain GPR1, hits give low values 1.02 | locus YDL040C, strain nat1, hits give low values 0.999 | locus YDL074C, strain BRE1, hits give low values 1.07 | locus YDL101C, strain DUN1, hits give low values 1.02 | locus YDL134C, strain PPH21, hits give low values 1.01 | locus YDL185W, strain tfp1, hits give low values 0.988 | locus YDL192W, strain arf1, hits give low values 0.981 | locus YDR001C, strain nth1, hits give low values 1 | locus YDR069C, strain doa4, hits give low values 1 | locus YDR101C, strain arx1, hits give low values 0.983 | locus YDR137W, strain rgp1, hits give low values 1.01 | locus YDR150W, strain NUM1, hits give low values 1.01 | locus YDR159W, strain sac3, hits give low values 1 | locus YDR162C, strain NBP2, hits give low values 0.987 | locus YDR195W, strain ref2 0.971 | locus YDR297W, strain sur2, hits give low values 1.02 | locus YDR318W, strain mcm21, hits give low values 0.994 | locus YDR334W, strain swr1, hits give low values 0.999 | locus YDR335W, strain msn5, hits give low values 0.997 | locus YDR388W, hits give low values 0.984 | locus YDR392W, strain spt3, hits give low values 1 | locus YDR502C, strain sam2, hits give low values 0.993 | locus YEL003W, strain gim4, hits give low values 1 | locus YEL037C, strain rad23, hits give low values 1 | locus YEL061C, strain CIN8 (second series), hits give low values 1 | locus YEL061C, strain CIN8, hits give low values 1.01 | locus YER015W, strain faa2, hits give low values 0.982 | locus YER016W, strain bim1, hits give low values 1 | locus YER110C, hits give low values 0.977 | locus YER111C, strain swi4, hits give low values 0.996 | locus YER155C, strain BEM2 (second series), hits give low values 1.01 | locus YER155C, strain BEM2, hits give low values 1.01 | locus YER167W, strain BCK2, hits give low values 0.993 | locus YFR010W, strain ubp6, hits give low values 0.997 | locus YGL078C, strain dbp3, hits give low values 0.98 | locus YGL086W, strain mad1, hits give low values 0.984 | locus YGL167C, strain pmr1, hits give low values 0.996 | locus YGL173C, strain kem1, hits give low values 0.991 | locus YGL227W, strain vid30, hits give low values 1.01 | locus YGL240W, strain doc1, hits give low values 0.987 | locus YGL248W, strain PDE1, hits give low values 1.04 | locus YGL253W, strain hxk2, hits give low values 0.998 | locus YGR078C, strain PAC10, hits give low values 1 | locus YGR135W, strain pre9, hits give low values 0.998 | locus YGR229C, strain SMI1, hits give low values 1.03 | locus YGR252W, strain gcn5, hits give low values 0.986 | locus YHR013C, strain ard1, hits give low values 0.998 | locus YHR027C, strain rpn1, hits give low values 0.989 | locus YHR030C, strain SLT2, hits give low values 0.988 and 1.07 | locus YHR079C, strain IRE1 (second series), hits give low values 0.993 | locus YHR079C, strain IRE1, hits give low values 1.05 | locus YHR094C, strain hxt1, hits give low values 0.983 | locus YHR129C, strain ARP1, hits give low values 1.01 | locus YHR142W, strain chs7, hits give low values 1.01 | locus YHR200W, strain rpn10, hits give low values 0.99 | locus YIL066C, strain RNR3, hits give low values 1.03 | locus YIL073C, strain SPO22, hits give low values 0.995 | locus YIL125W, strain kgd1, hits give low values 0.986 | locus YIR030C, strain dcg1, hits give low values 0.98 | locus YJL092W, strain hpr5, hits give low values 0.996 | locus YJL095W, strain BCK1 (second series), hits give low values 0.996 | locus YJL095W, strain BCK1, hits give low values 1.01 and 1.04 | locus YJL115W, strain asf1, hits give low values 1 | locus YJL129C, strain trk1, hits give low values 1.01 | locus YJL134W, strain LCB3, hits give low values 1.02 | locus YJL154C, strain vps35, hits give low values 0.999 | locus YJL164C, strain tpk1, hits give low values 1 | locus YJL166W, strain qcr8, hits give low values 1 | locus YJL168C, strain set2, hits give low values 0.989 | locus YJL187C, strain SWE1 (second series), hits give low values 1.01 | locus YJL187C, strain SWE1, hits give low values 1.02 | locus YJR043C, strain POL32, hits give low values 1.01 | locus YJR066W, strain TOR1, hits give low values 0.988
